# Assay results from PubChem BioAssay (NCATS).
# Records with an inconclusive call do not appear. Active and inactive are the calls of the source. Calls come from the whole dose curve; as a rule, active = well fitted inhibition curve with a large enough effect; inconclusive = small, poorly fitted or top-dose-only effect; inactive = flat fitted curve, though single readings scatter. Where a SMILES comes first, the peptide text is derived from it. Bridges are numbered along the chain shown (N, C = ends). [ ]: non-standard residue; d: D form. The star is where a group is joined. X2 = CC[C@H](C)CCCCC(=O)*; Dab = NCC[C@H](N)C(=O)O
# Biological target: Voltage-gated inwardly rectifying potassium channel KCNH2 (Homo sapiens) (UniProt Q12809)
# Sequence (Q12809 whole entry, looked up): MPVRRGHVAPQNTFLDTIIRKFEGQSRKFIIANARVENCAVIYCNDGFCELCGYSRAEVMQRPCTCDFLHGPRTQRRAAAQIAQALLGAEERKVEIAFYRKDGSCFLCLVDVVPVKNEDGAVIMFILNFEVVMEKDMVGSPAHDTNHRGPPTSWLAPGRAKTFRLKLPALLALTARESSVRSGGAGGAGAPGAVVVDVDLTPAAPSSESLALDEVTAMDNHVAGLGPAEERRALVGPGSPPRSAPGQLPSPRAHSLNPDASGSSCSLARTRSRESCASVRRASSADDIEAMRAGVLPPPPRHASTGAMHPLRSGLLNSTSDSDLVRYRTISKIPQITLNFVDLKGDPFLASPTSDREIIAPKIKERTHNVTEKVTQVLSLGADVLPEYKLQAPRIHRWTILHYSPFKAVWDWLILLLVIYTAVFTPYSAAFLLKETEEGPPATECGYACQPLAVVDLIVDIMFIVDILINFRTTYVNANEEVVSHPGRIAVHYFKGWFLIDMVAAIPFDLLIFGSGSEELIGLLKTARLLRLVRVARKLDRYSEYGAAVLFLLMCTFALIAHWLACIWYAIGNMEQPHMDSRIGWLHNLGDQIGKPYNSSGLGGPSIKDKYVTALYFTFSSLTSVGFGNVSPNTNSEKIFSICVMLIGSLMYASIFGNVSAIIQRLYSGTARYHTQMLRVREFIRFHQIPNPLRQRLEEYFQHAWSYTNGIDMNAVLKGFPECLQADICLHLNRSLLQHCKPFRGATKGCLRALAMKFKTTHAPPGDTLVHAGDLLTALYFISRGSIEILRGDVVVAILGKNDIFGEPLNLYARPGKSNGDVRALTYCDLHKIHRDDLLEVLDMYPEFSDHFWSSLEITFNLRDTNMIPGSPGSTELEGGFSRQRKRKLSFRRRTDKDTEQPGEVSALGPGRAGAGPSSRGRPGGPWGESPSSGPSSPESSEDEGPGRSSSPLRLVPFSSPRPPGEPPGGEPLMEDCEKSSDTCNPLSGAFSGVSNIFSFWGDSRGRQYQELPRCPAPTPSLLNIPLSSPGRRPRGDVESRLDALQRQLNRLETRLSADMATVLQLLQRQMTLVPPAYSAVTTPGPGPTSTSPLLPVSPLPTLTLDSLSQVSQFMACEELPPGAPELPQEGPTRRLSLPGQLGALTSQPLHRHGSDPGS
# Assay: qHTS Assay for Small Molecule Inhibitors of the Human hERG Channel Activity (AID 588834);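 note: lower thallium flux fluorescence means stronger hERG block; nearly all actives have a fitted effect of over 50% in size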; for activity change, negative = inhibition: top concentration of the series differs between compounds
# Settings: U2OS BacMam hERG, FluxOR thallium flux fluorescence; series mostly up to 46.1 µM; activity change, negative = inhibition: at the top concentration
# Outline: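 hERG-BacMam U2OS, 2000 cells/well; 0.7X FluxOR loading 1 hr RT dark; cpd ~10 min 37 °C; stim buffer; FDSS fluorescence 2 min @ 1 s; AC50 Hill fit.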
# % is set by controls: 0 for no effect and ±100 for the full control effect; potency is the fitted concentration of half-maximal effect.
Compound,"activity change, negative = inhibition",Potency
CC1(C)S[C@@H]2[C@H](N3C(=O)C(c4ccccc4)NC3(C)C)C(=O)N2[C@H]1C(=O)O (some centres undefined),-1.22% (inactive),–
CC1=C(/C=C/C(C)=C/C=C/C(C)=C/C=C/C=C(C)/C=C/C=C(C)/C=C/C2=C(C)C[C@@H](O)CC2(C)C)C(C)(C)C[C@H](O)C1,-6.39% (inactive),–
CC[C@H](C)CCCCC(=O)N[C@@H](CCN)C(=O)N[C@H](C(=O)N[C@@H](CCN)C(=O)N[C@H]1CCNC(=O)[C@@H]([C@H](C)O)NC(=O)[C@H](CCN)NC(=O)[C@H](CCN)NC(=O)[C@H](CC(C)C)NC(=O)[C@@H](CC(C)C)NC(=O)[C@H](CCN)NC1=O)[C@@H](C)O (X2-[Dab]T[Dab][Dab][Dab][dL]L[Dab][Dab][dT]; lactam 4-C),1.35% [at 20.6 µM] (inactive),–
C[C@@H]1O[C@@H](OC[C@H]2O[C@@H](Oc3c(-c4ccc(OCCO)c(OCCO)c4)oc4cc(OCCO)cc(O)c4c3=O)[C@H](O)[C@@H](O)[C@@H]2O)[C@H](O)[C@H](O)[C@H]1O,-0.235% (inactive),–
COc1ccc(C(=O)/C(Br)=C\C(=O)O)cc1,0.875% (inactive),–
C[C@@H]1C[C@H]2[C@@H]3C[C@H](F)C4=CC(=O)C=C[C@]4(C)[C@@]3(Cl)[C@@H](O)C[C@]2(C)[C@H]1C(=O)COC(=O)C(C)(C)C,-2.65% (inactive),–
C=C1c2c(Cl)ccc(O)c2C(O)=C2C(=O)[C@]3(O)C(O)=C(C(N)=O)C(=O)[C@@H](N(C)C)[C@@H]3[C@@H](O)[C@H]12,10.5% [at 20.6 µM] (inactive),–
NC(=O)c1ccc[n+]([C@@H]2O[C@H](COP(=O)([O-])OP(=O)(O)OC[C@H]3O[C@@H](n4cnc5c(N)ncnc54)[C@H](O)[C@@H]3O)[C@@H](O)[C@H]2O)c1,-2.86% [at 20.6 µM] (inactive),–
O=C(OC[C@H]1O[C@@H](OC(=O)c2cc(O)c(O)c(OC(=O)c3cc(O)c(O)c(O)c3)c2)[C@H](OC(=O)c2cc(O)c(O)c(OC(=O)c3cc(O)c(O)c(O)c3)c2)[C@@H](OC(=O)c2cc(O)c(O)c(OC(=O)c3cc(O)c(O)c(O)c3)c2)[C@@H]1OC(=O)c1cc(O)c(O)c(OC(=O)c2cc(O)c(O)c(O)c2)c1)c1cc(O)c(O)c(OC(=O)c2cc(O)c(O)c(O)c2)c1,–,25.1 µM (active)
